According to ChEMBL document CHEMBL2218924, “A broad activity screen in support of a chemogenomic map for kinase signalling research and drug discovery” (Biochem J, 2013):

What follows are compounds tested against Tyrosine-protein kinase ABL1 (Homo sapiens) (UniProt P00519). Conditions: at 1 µM.
Chain of Tyrosine-protein kinase ABL1 (Homo sapiens) (P00519 whole entry): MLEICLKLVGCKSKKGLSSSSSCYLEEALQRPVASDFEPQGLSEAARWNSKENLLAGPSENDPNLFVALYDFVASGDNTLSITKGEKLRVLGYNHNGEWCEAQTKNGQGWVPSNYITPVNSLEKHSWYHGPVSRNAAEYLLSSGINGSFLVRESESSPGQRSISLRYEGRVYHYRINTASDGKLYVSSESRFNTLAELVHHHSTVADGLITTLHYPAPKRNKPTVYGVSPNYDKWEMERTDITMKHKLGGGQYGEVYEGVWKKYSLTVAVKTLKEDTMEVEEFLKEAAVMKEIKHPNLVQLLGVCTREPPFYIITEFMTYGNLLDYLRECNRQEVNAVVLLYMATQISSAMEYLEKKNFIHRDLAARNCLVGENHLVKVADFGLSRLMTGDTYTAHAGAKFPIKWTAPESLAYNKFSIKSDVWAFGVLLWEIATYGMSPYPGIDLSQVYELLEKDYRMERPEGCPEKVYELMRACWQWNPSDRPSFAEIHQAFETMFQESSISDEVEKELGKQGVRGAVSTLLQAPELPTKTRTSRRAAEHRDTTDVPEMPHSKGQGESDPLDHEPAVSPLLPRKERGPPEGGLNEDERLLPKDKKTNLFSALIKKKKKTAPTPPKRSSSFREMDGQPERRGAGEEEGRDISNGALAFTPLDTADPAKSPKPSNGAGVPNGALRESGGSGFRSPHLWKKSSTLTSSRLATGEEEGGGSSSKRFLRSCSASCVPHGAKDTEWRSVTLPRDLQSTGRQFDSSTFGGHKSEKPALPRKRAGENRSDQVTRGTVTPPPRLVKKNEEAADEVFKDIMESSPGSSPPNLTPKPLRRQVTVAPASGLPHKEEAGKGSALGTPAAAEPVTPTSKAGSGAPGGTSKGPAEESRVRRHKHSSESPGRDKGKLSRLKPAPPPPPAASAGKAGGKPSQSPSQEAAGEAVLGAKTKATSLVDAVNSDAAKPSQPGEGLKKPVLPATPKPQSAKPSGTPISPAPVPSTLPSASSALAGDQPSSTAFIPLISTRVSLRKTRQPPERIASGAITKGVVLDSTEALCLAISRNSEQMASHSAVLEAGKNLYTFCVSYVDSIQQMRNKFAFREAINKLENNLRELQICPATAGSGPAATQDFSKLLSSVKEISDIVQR

Structure (SMILES)	residual activity
COc1ccc(CNc2nc(N(CCO)CCO)nc3c2ncn3C(C)C)cc1	100%
O=C1NC(=O)c2c1c1c3ccccc3[nH]c1c1[nH]c3cc(Br)ccc3c21	98%
Cc1cccc(-c2[nH]c(C(C)(C)C)nc2-c2ccc3c(c2)OCO3)n1	96%
COc1cc2ncnc(Nc3ccc(NC(=O)c4ccccc4)cc3)c2cc1OC	101%
Nc1nc(Nc2ccc(S(N)(=O)=O)cc2)nn1C(=S)Nc1c(F)cccc1F	-5%
NC(=O)c1ccc2[nH]c(-c3ccc(Oc4ccc(Cl)cc4)cc3)nc2c1	106%
c1ccc(-c2n[nH]c3c2oc2ccccc23)cc1	96%
Oc1c2ccccc2c2c3c(cccc13)N=N2	83%
Cc1nc2cc3nc(-c4cccs4)cnc3cc2n1C	90%
N#CC(C#N)=C(N)/C(C#N)=C/c1ccc(O)cc1	87%
Oc1ccc(-c2nc(-c3ccc(F)cc3)c(-c3ccncc3)[nH]2)cc1	98%
Oc1ccc(Nc2nc(-c3ccc(Cl)cc3)cs2)cc1	94%
CCN(CC)C(=O)c1ccc(Nc2nc(OCC3CCCCC3)c3nc[nH]c3n2)cc1	46%
O=C(Nc1cccc(Nc2cc(Nc3cccc(C(F)(F)F)c3)ncn2)c1)C1CC1	84%
C[C@@H](N)[C@H]1CC[C@H](C(=O)Nc2ccncc2)CC1	113%
CCC(=O)Nc1ccc2ncnc(Nc3cccc(Br)c3)c2c1	90%

Structure (SMILES)	residual activity
CO[C@@H]1[C@H](N(C)C(=O)c2ccccc2)C[C@H]2O[C@]1(C)n1c3ccccc3c3c4c(c5c6ccccc6n2c5c31)C(=O)NC4	89%
Nc1cccc(-c2cc3c(Oc4cccc(O)c4)ncnc3[nH]2)c1	-6%
COc1ccc(C(=O)Nc2sc3c(c2C(N)=O)CCCC3)cc1OC	87%
Cc1cncc2cccc(S(=O)(=O)N3CCCN(C(=O)CN)C[C@H]3C)c12	88%
O=C(Nc1cccc(Nc2nccc(Nc3cccc(C(F)(F)F)c3)n2)c1)C1CC1	68%
COc1cc2ncc(-c3ccccc3)nc2cc1OC	96%
O=C1NC(=O)/C(=C\c2ccc3nccnc3c2)S1	100%
O=C1NC(=O)/C(=C/c2ccc3c(c2)OC(F)(F)O3)S1	103%
Nc1ccc2ncnc(NCCc3ccc(Oc4ccccc4)cc3)c2c1	100%
Cc1ccc(NC2=CC(=O)c3sc(C)nc3C2=O)cc1	99%
Oc1n[nH]c2nnc(-c3c(-c4ccccc4)nn4ccccc34)cc12	81%
COc1ccc(OC)c2c(=S)c3ccccc3[nH]c12	97%
O=C1Nc2ccc(Br)cc2/C1=C\c1cc2c([nH]1)CCCC2	105%
N#CCCc1ccc2c(c1)-c1[nH]c3ccc([N+](=O)[O-])cc3c1CC(=O)N2	31%
Cc1cc(Nc2nc(-c3ccccc3)nc3ccccc23)n[nH]1	54%
c1ccc(-c2n[nH]cc2-c2ccnc3ccccc23)nc1	69%
